Data on 37 molecules can be found in PubChem BioAssay (NCI).

SMILES strings stand for the structures. This is part of a sample that, as a whole, favours compounds with a hit. Of some 83,000 tested, about 20% had one in any assay.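 Single-concentration screen, 48 h exposure, 96-well plates. Endpoint: percent growth. Below 10 = active.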 Calls of active or inactive are those of the source.

The first assay deals with SNB-75 CNS. Put plainly: NCI-60 one-dose screen, 48 h (100 = growth as untreated, 0 = no growth, -100 = all killed). The conditions noted are these: 10 µM unless noted.
For the molecule `CCC(=O)Oc1c(C)cc(O)c2ccccc12`, the growth is 86.4% (inactive).

With `COCC(N)=O`, the growth was 102% (inactive).

On to `Cc1cc(C)cc(OCC(=O)O)c1`, for which the growth is 94.8% (inactive).

Regarding `CCOC(OCC)C(=O)c1ccccc1`, the growth was 94.1% (inactive).

In the case of `Cc1ccnc(Nc2nc3ccccc3[nH]2)n1`, the growth is 109% (inactive).

As for `O=C(NC(=S)N1CC=CCC1)c1ccccc1`, the growth was 111% (inactive).

Regarding `COc1cc(OC)c(NC(=O)C(Sc2nc(C)cc(C)c2C#N)c2ccccc2)cc1Cl` (stereo not drawn), the growth is 27.4% (inactive).

With `O=S(=O)(O)c1cccc2cccnc12`, the growth is 98.2% (inactive).

In the case of `CC(C)(CC(=O)O)CC(=O)O`, the growth is 90.2% (inactive).

On to `CC(=O)N(C)N=Nc1ccc(C)cc1`, for which the growth is 93.2% (inactive).

For `CC(=O)c1cccs1`, the growth is 96% (inactive).

With `CSCC[C@@H]1C(=O)N(C)[C@H](C(C)(C)C)N1C(=O)c1ccccc1`, the growth was 85.2% (inactive).

As to `CC1=CC(=Nc2ccc(N(C)C)cc2)C=C(C)C1=O`, the growth was 75.8% (inactive).

In the case of `OC(CCN1CCCCC1)(c1ccccc1)c1ccccc1`, the growth is 85.8% (inactive).

For the molecule `CCOC(=O)c1ccc(NC(=O)Nc2nccs2)cc1`, the growth was 61.5% (inactive).

Regarding `O=CNCCc1ccccc1`, the growth is 82.9% (inactive).

The subject of the next assay is SNB-19 CNS. The assay is described as above. The conditions noted are these: 10 µM unless noted.
On to `CCCCCC(=O)OCCC1CCCCC1`, for which the growth is 112% (inactive).

For `CC(C)OCC(CCl)OC(=O)Nc1ccccc1` (stereo not drawn), the growth was 105% (inactive).

Take `Oc1cccc(CNC2CCCCC2)c1`: the growth is 95% (inactive).

`C=CCC(OC(C)=O)c1ccc(OC)c(OC)c1` (stereo not drawn): the growth is 109% (inactive).

Consider `COC1OC(CO)C(OC)C(O)C1O` (stereo not drawn), for which the growth is 105% (inactive).

On to `O=S(Cc1ccccc1)/C(=C/NC(=S)Nc1ccccc1)c1ccccc1` (stereo not drawn), for which the growth is 110% (inactive).

On to `Oc1ccc(N=Cc2ccc(OCc3ccccc3)cc2)cc1`, for which the growth was 91.3% (inactive).

Regarding `CCCCCCCCCCCCCCCCCC(=O)NCCNC(=O)CCCCCCCCCCCCCCCCC`, the growth is 108% (inactive).

Regarding `O=C1C=C(c2ccccc2)C(O)(c2ccccc2)C1` (stereo not drawn), the growth is 135% (inactive).

As to `Nc1ncc([N+](=O)[O-])cn1`, the growth is 95.6% (inactive).

As to `CCN(C(C)=O)c1ccc([N+](=O)[O-])cc1`, the growth is 101% (inactive).

With `C1C[S+]2CC[S+]1CC2`, the growth is 103% (inactive).

`NC(=O)OCCO`: the growth was 108% (inactive).

On to `COC1CC(OC(=O)c2ccc([N+](=O)[O-])cc2)C(COC(=O)c2ccc([N+](=O)[O-])cc2)O1` (stereo not drawn), for which the growth is 101% (inactive).

As to `CC(=O)c1cc(O)ccc1O`, the growth is 97.9% (inactive).

For `Cc1c(Cl)cccc1NC(=S)NC(=O)c1ccccc1`, the growth was 107% (inactive).

For `Cc1cc(Cl)cc(Cc2cc(Cl)cc(C)c2O)c1O`, the growth is 17.3% (inactive).

For `CCCOCc1cn[nH]n1`, the growth was 115% (inactive).

`Cc1ccc(C(C)C)c(OCC(=O)O)c1`: the growth is 104% (inactive).

Regarding `OC(CBr)CCBr` (stereo not drawn), the growth was 97% (inactive).

As to `CC(CCC#N)(CCC#N)C(=O)c1ccccc1`, the growth was 102% (inactive).

With `CCC(=O)Oc1c(C)cc(O)c2ccccc12`, the growth is 108% (inactive).

`COCC(N)=O`: the growth is 107% (inactive).

With `Cc1cc(C)cc(OCC(=O)O)c1`, the growth was 97.1% (inactive).

On to `CCOC(OCC)C(=O)c1ccccc1`, for which the growth was 103% (inactive).

Turning to `Cc1ccnc(Nc2nc3ccccc3[nH]2)n1`, the growth is 112% (inactive).

For `O=C(NC(=S)N1CC=CCC1)c1ccccc1`, the growth was 105% (inactive).

In the case of `COc1cc(OC)c(NC(=O)C(Sc2nc(C)cc(C)c2C#N)c2ccccc2)cc1Cl` (stereo not drawn), the growth was 94.1% (inactive).

Take `O=S(=O)(O)c1cccc2cccnc12`: the growth was 106% (inactive).

On to `CC(C)(CC(=O)O)CC(=O)O`, for which the growth is 99.2% (inactive).

With `CC(=O)N(C)N=Nc1ccc(C)cc1`, the growth was 101% (inactive).

Regarding `CC(=O)c1cccs1`, the growth was 102% (inactive).

Take `CSCC[C@@H]1C(=O)N(C)[C@H](C(C)(C)C)N1C(=O)c1ccccc1`: the growth is 114% (inactive).

For the molecule `CC1=CC(=Nc2ccc(N(C)C)cc2)C=C(C)C1=O`, the growth is 106% (inactive).

As for `OC(CCN1CCCCC1)(c1ccccc1)c1ccccc1`, the growth is 110% (inactive).

For `CCOC(=O)c1ccc(NC(=O)Nc2nccs2)cc1`, the growth was 11.6% (inactive).

In the case of `O=CNCCc1ccccc1`, the growth is 98.4% (inactive).
